# Measured values from PMC7862700, “An all-to-all approach to the identification of sequence-specific readers for epigenetic DNA modifications on cytosine”.
# What was measured:
# Experiment in all cases: DAPPL (digital affinity profiling via proximity ligation, sequencing); 10 mM Tris-HCl pH 7.5, 50 mM NaCl, 1 mM DTT, 4% glycerol, room temperature, 30 min; GST-TFs on glutathione beads, 16-mer random dsDNA library, 0.1% formaldehyde crosslink after washing; high values mean tight binding
# FLI1 = biological target: T1, FLI1 (Homo sapiens, UniProt Q01543 1-452); conditions: protein: recombinant; tags: N-terminal GST; dsDNA, one strand shown
# T1 sequence: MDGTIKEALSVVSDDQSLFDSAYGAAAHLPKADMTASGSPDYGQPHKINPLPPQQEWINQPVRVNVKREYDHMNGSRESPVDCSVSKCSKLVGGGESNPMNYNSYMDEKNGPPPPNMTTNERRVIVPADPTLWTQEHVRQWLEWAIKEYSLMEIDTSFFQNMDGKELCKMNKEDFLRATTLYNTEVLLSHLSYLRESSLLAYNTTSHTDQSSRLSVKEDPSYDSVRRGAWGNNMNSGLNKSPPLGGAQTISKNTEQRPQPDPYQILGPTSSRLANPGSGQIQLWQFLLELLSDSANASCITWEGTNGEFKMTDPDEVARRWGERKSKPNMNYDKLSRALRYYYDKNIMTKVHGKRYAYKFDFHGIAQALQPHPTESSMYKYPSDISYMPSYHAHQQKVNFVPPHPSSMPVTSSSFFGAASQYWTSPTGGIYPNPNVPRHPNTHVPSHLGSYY
# Summary of the method: (§1)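 Beads coated with glutathione captured GST-fused human transcription factors that had been expressed in yeast, and the factors were then given DNA barcodes and pooled with a tag-only sample. The pools were incubated with 200 nmole of a random double-stranded 16-mer DNA library in Tris/NaCl/DTT/glycerol buffer for 30 min at room temperature, washed, crosslinked with 0.1% formaldehyde and proximity-ligated with BsaI/T4 ligase at 37 °C for 1 h. PCR amplification and Illumina NextSeq500 sequencing came last. Binding signal is each hexamer's read frequency for a factor divided by its frequency for the tag-only sample.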
# ELK1 = biological target: T2, ELK1 (Homo sapiens, UniProt P19419 1-428); conditions: protein: recombinant; tags: N-terminal GST; dsDNA, one strand shown
# T2 sequence: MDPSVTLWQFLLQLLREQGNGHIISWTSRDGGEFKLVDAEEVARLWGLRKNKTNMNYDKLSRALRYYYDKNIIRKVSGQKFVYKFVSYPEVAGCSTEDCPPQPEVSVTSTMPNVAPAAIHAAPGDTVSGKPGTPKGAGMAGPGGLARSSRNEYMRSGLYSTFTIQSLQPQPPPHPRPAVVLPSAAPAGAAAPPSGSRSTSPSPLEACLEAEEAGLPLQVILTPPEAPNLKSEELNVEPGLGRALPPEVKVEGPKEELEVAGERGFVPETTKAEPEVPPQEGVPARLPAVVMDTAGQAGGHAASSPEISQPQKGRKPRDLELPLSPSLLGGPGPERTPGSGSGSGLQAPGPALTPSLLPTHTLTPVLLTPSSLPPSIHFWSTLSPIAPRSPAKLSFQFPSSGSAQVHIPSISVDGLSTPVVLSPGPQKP
# Summary of the method: as §1
# GABPA = biological target: T3, GABPA (Homo sapiens, UniProt Q06546 1-454); conditions: protein: recombinant; tags: N-terminal GST; dsDNA, one strand shown
# T3 sequence: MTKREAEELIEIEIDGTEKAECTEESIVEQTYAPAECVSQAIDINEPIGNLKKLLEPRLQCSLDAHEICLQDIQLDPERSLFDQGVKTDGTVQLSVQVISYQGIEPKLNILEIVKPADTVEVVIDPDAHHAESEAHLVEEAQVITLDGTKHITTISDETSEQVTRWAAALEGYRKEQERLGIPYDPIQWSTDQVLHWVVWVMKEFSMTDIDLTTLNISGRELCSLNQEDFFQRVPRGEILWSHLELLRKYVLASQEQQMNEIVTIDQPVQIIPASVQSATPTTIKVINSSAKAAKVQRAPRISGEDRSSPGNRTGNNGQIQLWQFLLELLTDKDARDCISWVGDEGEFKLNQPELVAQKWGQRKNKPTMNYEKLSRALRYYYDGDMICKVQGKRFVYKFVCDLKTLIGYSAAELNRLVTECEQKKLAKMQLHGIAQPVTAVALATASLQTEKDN
# Summary of the method: as §1
# ERG = biological target: T4, ERG (Homo sapiens, UniProt P11308 1-479); conditions: protein: recombinant; tags: N-terminal GST; dsDNA, one strand shown
# T4 sequence: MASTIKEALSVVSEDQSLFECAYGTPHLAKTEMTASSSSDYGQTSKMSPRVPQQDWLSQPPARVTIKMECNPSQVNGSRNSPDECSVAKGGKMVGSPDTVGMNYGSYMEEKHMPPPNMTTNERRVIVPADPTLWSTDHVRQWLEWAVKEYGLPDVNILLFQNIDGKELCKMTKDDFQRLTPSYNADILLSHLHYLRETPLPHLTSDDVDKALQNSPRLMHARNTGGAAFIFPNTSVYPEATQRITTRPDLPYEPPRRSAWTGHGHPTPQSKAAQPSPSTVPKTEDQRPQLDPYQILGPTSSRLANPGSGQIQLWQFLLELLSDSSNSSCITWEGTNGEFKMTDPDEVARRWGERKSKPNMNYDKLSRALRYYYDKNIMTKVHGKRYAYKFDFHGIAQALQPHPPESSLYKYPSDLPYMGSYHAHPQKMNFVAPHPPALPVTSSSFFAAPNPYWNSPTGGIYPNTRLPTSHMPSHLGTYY
# Summary of the method: as §1
# ELF1 = ELF1 (Homo sapiens, UniProt P32519 1-619); conditions: protein: recombinant; tags: N-terminal GST; dsDNA, one strand shown
# Summary of the method: as §1
# EHF = biological target: T5, EHF (Homo sapiens, UniProt Q9NZC4 1-300); conditions: protein: recombinant; tags: N-terminal GST; dsDNA, one strand shown
# T5 sequence: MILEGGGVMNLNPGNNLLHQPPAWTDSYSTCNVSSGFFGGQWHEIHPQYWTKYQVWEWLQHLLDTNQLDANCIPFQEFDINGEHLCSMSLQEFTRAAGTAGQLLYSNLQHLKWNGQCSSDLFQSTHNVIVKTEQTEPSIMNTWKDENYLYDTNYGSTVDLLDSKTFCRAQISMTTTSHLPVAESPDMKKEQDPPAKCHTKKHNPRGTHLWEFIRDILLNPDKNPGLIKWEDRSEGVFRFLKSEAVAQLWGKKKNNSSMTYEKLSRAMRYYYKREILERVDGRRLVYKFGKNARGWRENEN
# Summary of the method: as §1
# SPI1 = SPI1 (Homo sapiens, UniProt P17947 1-270); conditions: protein: recombinant; tags: N-terminal GST; dsDNA, one strand shown
# Summary of the method: as §1
# SPIB = SPIB (Homo sapiens, UniProt Q01892 1-262); conditions: protein: recombinant; tags: N-terminal GST; dsDNA, one strand shown
# Summary of the method: as §1
# ELK3 = biological target: T6, ELK3 (Homo sapiens, UniProt P41970 1-407); conditions: protein: recombinant; tags: N-terminal GST; dsDNA, one strand shown
# T6 sequence: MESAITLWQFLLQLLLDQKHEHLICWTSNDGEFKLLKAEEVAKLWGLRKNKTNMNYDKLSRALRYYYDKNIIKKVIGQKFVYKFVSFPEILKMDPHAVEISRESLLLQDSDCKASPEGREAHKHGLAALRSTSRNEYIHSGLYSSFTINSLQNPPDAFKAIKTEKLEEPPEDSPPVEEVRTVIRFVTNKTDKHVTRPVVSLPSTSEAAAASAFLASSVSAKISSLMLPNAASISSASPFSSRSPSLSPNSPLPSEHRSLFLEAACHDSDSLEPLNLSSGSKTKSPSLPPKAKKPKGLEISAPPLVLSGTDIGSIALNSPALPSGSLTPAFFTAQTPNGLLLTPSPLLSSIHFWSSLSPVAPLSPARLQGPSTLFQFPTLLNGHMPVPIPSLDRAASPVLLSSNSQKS
# Summary of the method: as §1
# FEV = biological target: T7, FEV (Homo sapiens, UniProt Q99581 1-238); conditions: protein: recombinant; tags: N-terminal GST; dsDNA, one strand shown
# T7 sequence: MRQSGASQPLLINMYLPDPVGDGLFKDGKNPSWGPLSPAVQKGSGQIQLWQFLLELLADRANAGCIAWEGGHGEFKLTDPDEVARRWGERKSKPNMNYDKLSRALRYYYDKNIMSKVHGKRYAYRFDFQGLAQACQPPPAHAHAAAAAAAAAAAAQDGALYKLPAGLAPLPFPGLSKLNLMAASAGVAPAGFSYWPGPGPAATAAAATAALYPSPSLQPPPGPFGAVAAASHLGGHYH
# Summary of the method: as §1
# ETV5 = ETV5 (Homo sapiens, UniProt P41161 1-510); conditions: protein: recombinant; tags: N-terminal GST; dsDNA, one strand shown
# Summary of the method: as §1
# HSF1 = HSF1 (Homo sapiens, UniProt Q00613 1-529); conditions: protein: recombinant; tags: N-terminal GST; chain copies: 3; dsDNA, one strand shown
# Summary of the method: as §1
# SPIC = biological target: T8, SPIC (Homo sapiens, UniProt Q8N5J4 1-248); conditions: protein: recombinant; tags: N-terminal GST; dsDNA, one strand shown
# T8 sequence: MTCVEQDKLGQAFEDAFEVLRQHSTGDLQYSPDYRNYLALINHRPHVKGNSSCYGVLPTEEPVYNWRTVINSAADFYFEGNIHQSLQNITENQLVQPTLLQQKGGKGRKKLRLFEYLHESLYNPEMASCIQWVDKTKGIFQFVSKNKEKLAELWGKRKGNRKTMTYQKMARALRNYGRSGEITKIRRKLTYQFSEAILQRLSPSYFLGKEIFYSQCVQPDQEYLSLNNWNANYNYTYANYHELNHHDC
# Summary of the method: as §1
# ELF4 = ELF4 (Homo sapiens, UniProt Q99607 1-663); conditions: protein: recombinant; tags: N-terminal GST; dsDNA, one strand shown
# Summary of the method: as §1
# ELK4 = biological target: T9, ELK4 (Homo sapiens, UniProt P28324-2 1-405); conditions: protein: recombinant; tags: N-terminal GST; dsDNA, one strand shown
# T9 sequence: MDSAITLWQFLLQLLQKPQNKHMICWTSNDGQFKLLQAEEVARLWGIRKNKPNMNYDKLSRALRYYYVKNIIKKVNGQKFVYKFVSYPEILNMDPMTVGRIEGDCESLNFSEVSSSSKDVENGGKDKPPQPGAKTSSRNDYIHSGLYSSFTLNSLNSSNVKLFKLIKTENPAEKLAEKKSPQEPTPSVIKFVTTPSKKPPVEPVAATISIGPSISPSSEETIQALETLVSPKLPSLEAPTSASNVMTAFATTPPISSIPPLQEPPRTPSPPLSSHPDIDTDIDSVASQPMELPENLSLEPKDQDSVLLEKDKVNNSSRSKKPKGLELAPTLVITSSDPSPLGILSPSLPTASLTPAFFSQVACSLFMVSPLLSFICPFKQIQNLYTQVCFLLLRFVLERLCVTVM
# Summary of the method: as §1
# ETV2 = biological target: T10, ETV2 (Homo sapiens, UniProt O00321 1-342); conditions: protein: recombinant; tags: N-terminal GST; dsDNA, one strand shown
# T10 sequence: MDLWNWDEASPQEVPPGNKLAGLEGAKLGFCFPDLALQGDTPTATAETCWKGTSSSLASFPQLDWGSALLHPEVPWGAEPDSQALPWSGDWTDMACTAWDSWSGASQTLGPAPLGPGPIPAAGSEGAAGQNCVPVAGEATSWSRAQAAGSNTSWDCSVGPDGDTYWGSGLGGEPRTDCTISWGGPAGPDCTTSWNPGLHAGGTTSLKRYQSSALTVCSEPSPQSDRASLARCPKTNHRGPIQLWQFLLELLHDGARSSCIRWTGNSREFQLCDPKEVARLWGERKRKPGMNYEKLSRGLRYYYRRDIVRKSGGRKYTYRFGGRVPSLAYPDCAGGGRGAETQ
# Summary of the method: as §1
# ELF3 = biological target: T11, ELF3 (Homo sapiens, UniProt P78545 1-371); conditions: protein: recombinant; tags: N-terminal GST; dsDNA, one strand shown
# T11 sequence: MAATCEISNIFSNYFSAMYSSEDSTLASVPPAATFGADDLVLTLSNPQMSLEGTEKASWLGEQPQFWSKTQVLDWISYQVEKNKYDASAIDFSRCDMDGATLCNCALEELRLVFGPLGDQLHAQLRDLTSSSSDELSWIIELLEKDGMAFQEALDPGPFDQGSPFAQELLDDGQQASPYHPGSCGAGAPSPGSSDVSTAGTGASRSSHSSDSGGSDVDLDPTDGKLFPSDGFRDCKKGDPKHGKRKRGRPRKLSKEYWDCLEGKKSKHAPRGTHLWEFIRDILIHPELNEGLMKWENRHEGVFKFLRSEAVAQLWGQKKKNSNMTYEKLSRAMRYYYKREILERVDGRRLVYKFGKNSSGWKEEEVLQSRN
# Summary of the method: as §1
# CRX = CRX (Homo sapiens, UniProt O43186 1-299); conditions: protein: recombinant; tags: N-terminal GST; dsDNA, one strand shown
# Summary of the method: as §1
# ETV1 = ETV1 (Homo sapiens, UniProt P50549 1-477); conditions: protein: recombinant; tags: N-terminal GST; dsDNA, one strand shown
# Summary of the method: as §1
# Chain of SPIB (Q01892 whole entry): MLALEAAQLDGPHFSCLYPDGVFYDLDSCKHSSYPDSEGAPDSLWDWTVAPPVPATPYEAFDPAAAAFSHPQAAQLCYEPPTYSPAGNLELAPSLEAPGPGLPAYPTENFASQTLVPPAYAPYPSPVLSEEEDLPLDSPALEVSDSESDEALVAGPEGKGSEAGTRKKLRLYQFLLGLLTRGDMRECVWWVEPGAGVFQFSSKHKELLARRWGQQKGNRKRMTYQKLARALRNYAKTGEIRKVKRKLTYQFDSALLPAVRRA
# Chain of ETV5 (P41161 whole entry): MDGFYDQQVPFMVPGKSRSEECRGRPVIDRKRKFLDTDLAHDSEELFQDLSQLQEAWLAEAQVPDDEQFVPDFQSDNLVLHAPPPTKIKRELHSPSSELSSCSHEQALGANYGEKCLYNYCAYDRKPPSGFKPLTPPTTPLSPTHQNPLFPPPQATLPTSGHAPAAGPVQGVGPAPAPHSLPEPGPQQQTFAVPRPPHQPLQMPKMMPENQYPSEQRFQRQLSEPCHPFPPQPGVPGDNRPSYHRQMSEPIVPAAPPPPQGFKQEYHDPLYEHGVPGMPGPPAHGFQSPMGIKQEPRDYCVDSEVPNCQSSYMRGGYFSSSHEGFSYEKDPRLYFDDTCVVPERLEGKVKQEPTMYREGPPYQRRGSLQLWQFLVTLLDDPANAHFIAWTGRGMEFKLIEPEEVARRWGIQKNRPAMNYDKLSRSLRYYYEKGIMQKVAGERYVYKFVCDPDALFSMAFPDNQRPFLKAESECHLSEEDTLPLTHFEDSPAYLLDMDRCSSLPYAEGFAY
# Chain of CRX (O43186 whole entry): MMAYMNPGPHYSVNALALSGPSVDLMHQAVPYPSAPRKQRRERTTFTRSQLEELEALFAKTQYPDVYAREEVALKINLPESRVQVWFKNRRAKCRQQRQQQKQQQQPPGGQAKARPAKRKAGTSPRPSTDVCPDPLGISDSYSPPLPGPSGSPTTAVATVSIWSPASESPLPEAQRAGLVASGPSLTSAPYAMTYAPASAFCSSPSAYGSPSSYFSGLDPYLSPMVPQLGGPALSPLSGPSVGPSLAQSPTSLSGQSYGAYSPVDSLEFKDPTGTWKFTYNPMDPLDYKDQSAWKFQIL
# Chain of ETV1 (P50549 whole entry): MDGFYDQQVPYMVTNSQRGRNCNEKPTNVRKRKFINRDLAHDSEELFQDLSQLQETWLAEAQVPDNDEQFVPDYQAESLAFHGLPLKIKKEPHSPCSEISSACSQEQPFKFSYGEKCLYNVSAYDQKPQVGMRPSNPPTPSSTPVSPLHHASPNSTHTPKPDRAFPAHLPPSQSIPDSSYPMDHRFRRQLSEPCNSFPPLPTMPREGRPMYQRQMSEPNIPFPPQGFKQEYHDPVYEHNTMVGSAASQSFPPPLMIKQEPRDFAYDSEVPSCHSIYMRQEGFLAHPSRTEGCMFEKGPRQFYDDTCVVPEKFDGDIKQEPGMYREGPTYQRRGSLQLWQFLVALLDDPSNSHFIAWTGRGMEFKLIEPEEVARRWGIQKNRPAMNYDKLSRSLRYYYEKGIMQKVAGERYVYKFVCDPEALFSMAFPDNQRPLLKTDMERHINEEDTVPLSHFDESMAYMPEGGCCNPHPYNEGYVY
# Chain of ELF4 (Q99607 whole entry): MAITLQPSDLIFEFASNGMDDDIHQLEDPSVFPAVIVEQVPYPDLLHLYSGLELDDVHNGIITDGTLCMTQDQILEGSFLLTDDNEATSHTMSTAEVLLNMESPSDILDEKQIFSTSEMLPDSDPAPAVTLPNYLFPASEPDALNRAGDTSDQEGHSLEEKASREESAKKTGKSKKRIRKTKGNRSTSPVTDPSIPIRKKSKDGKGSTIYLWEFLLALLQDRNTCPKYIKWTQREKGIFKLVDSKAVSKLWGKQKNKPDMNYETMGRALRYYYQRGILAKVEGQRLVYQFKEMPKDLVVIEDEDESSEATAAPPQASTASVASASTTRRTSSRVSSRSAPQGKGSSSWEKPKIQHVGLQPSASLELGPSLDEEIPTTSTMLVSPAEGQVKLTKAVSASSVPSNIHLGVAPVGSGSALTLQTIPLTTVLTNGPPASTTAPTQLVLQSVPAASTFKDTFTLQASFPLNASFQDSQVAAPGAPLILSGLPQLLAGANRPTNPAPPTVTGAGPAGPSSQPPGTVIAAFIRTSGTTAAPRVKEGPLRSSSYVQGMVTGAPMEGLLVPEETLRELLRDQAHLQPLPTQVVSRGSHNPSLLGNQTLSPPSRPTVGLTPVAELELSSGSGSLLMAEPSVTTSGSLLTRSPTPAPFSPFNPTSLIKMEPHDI
# Chain of ELF1 (P32519 whole entry): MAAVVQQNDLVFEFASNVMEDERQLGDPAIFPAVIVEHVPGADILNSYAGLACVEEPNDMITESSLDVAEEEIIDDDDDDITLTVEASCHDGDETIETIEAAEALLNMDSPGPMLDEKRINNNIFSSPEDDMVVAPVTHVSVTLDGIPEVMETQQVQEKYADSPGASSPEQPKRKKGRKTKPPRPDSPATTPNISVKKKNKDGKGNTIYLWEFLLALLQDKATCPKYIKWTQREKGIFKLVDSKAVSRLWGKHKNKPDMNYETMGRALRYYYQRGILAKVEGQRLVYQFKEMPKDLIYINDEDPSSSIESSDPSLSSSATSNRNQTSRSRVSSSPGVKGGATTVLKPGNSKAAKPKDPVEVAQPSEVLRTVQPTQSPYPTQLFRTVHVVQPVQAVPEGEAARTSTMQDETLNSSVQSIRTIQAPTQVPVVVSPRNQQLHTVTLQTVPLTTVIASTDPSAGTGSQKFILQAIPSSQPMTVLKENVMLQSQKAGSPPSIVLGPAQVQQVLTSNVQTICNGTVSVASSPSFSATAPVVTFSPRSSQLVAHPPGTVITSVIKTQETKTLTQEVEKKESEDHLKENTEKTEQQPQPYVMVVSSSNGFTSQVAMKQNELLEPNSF
# Chain of HSF1 (Q00613 whole entry): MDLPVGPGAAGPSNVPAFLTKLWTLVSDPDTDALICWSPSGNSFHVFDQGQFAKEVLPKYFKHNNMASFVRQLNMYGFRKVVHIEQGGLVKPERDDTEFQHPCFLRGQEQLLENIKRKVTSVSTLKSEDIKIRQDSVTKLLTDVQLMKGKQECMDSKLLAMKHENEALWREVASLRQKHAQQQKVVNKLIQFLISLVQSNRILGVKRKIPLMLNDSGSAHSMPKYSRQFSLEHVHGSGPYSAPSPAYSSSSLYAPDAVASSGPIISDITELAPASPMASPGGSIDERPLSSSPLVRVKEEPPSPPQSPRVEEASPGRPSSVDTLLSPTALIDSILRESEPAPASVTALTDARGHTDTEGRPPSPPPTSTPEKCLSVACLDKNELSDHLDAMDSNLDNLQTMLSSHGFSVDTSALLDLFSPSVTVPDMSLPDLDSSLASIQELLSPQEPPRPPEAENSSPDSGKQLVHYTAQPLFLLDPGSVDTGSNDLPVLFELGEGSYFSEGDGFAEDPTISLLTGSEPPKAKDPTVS
sequence,measurement,setting,value
TAGTGG,binding signal,FLI1,"1.18 fold enrichment (6-mer frequency, TF over GST control)"
same,binding signal,ELK1,"1.19 fold enrichment (6-mer frequency, TF over GST control)"
same,binding signal,GABPA,"1.25 fold enrichment (6-mer frequency, TF over GST control)"
same,binding signal,ERG,"1.07 fold enrichment (6-mer frequency, TF over GST control)"
same,binding signal,ELF1,"1.28 fold enrichment (6-mer frequency, TF over GST control)"
same,binding signal,EHF,"1.32 fold enrichment (6-mer frequency, TF over GST control)"
same,binding signal,SPI1,"1.19 fold enrichment (6-mer frequency, TF over GST control)"
same,binding signal,SPIB,"1.34 fold enrichment (6-mer frequency, TF over GST control)"
same,binding signal,ELK3,"1.4 fold enrichment (6-mer frequency, TF over GST control)"
same,binding signal,FEV,"1.21 fold enrichment (6-mer frequency, TF over GST control)"
same,binding signal,ETV5,"1.11 fold enrichment (6-mer frequency, TF over GST control)"
same,binding signal,HSF1,"1.33 fold enrichment (6-mer frequency, TF over GST control)"
same,binding signal,SPIC,"1.24 fold enrichment (6-mer frequency, TF over GST control)"
same,binding signal,ELF4,"1.15 fold enrichment (6-mer frequency, TF over GST control)"
same,binding signal,ELK4,"1.37 fold enrichment (6-mer frequency, TF over GST control)"
same,binding signal,ETV2,"1.15 fold enrichment (6-mer frequency, TF over GST control)"
same,binding signal,ELF3,"1.1 fold enrichment (6-mer frequency, TF over GST control)"
same,binding signal,CRX,"1.52 fold enrichment (6-mer frequency, TF over GST control)"
same,binding signal,ETV1,"1.14 fold enrichment (6-mer frequency, TF over GST control)"
